Among the data in PubChem BioAssay (Tox21) are Potency values, retold here.

Experiment [1] has as its target Acetylcholinesterase (Homo sapiens) (UniProt P22303). Kind of experiment: Acetylcholinesterase (AChE) small molecule antagonists: colormetric cell-based qHTS assay (AID 1347395). Also: nearly all actives have a fitted effect of over 30% in size. An outline of the steps: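 Neuroblastoma line SH-SY5Y supplied the enzyme; cells were preincubated with compound for 30 min at 37 C and 5% CO2. Acetylthiocholine with DTNB was then added for 90 min at 37 C, and thiocholine was measured by colour.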

Experiment [2] shares this target. The experiment is described as follows: Acetylcholinesterase (AChE) small molecule antagonists: enzyme-based qHTS assay (AID 1347397). Also: nearly all actives have a fitted effect of over 55% in size. As to conditions: Potency: AChE enzyme activity inhibition; outcome: AChE enzyme activity inhibition. An outline of the steps: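 Human recombinant acetylcholinesterase; substrate acetylthiocholine; thiocholine quantified with DTNB (colorimetric). Compound preincubation 30 min RT; reaction 10 min RT.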
(In general: qHTS replaces the single test concentration by a dilution series.)

Experiment [3] has the same target. The experiment is described as follows: Acetylcholinesterase (AChE) small molecule antagonists: fluorescence cell-based qHTS assay (AID 1347398). Also: nearly all actives have a fitted effect of over 50% in size. Also: potency is read from the fitted curve at half-maximal effect. The note with it: Potency: AChE activity; outcome: AChE activity. An outline of the steps:
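Thiocholine generated from acetylthiocholine by SH-SY5Y cell AChE is detected with Thiolite Green (Ex/Em 490/520 nm) after 40 min at room temperature, following 30 min compound pretreatment at 37 C.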

The target is the same in experiment [4]. The experiment is described as follows: Acetylcholinesterase (AChE) small molecule antagonists: enzyme-based qHTS assay with human liver microsomes (AID 1347399). Also: nearly all actives have a fitted effect of over 60% in size. As to conditions: Potency: qHTS inhibition; outcome: qHTS inhibition. In short, it runs like this:
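Recombinant human AChE (50 mU/mL in the enzyme mix) and human liver microsomes (0.25 mg/mL final) were preincubated with compound and NADPH (0.25 mg/mL final) for 30 min at 37 C. Acetylthiocholine/DTNB was then added; thiocholine was read colorimetrically after 10 min at room temperature.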

Inconclusive results are not listed. Where a structure was tested more than once in an assay, its records may differ in their call. Calls of active or inactive are those of the source. Calls follow the shape of the full dose curve.

Chain of Acetylcholinesterase (Homo sapiens) (P22303 whole entry, looked up): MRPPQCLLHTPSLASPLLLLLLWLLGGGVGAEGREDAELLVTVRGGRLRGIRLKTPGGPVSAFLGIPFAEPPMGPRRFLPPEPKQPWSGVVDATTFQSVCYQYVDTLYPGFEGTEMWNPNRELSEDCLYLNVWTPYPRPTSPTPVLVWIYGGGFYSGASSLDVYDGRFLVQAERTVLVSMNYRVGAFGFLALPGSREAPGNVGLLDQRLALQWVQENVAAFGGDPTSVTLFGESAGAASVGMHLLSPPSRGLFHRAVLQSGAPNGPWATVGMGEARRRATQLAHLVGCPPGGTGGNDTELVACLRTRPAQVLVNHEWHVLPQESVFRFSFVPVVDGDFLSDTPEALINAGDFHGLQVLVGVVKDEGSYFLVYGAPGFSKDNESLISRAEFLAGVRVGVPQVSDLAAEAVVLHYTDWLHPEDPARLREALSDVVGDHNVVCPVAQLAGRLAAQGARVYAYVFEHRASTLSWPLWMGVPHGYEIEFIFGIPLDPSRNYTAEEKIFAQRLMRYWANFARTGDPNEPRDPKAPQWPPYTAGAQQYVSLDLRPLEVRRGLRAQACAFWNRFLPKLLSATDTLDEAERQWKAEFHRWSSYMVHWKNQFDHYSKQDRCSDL

On to `CC(C)CC(C)CC(O)CC(C)C` (stereo not given), for which the Potency entry in experiment [1], in experiment [2], in experiment [3] and in experiment [4] was “inactive” throughout.

`Cn1c([N+](=O)[O-])cnc1COC(N)=O`: the Potency entry in experiment [1], in experiment [2], in experiment [3] and in experiment [4] was “inactive” throughout.

`C1CCC2OC2C1` (stereo not given): the Potency result in experiment [1], in experiment [2], in experiment [3] and in experiment [4] was “inactive” each time.

With `NCCCCCC(=O)O`, the Potency result in experiment [1], in experiment [2], in experiment [3] and in experiment [4] was “inactive” each time.

On to `CCCCCOc1ccc(C2SC(=O)NC2=O)cc1OCC` (stereo not given), for which the Potency result in experiment [1], in experiment [2], in experiment [3] and in experiment [4] was “inactive” throughout.

As for `CC(C)C(=O)c1c(C(C)C)nn2ccccc12`, the Potency entry in experiment [1], in experiment [2], in experiment [3] and in experiment [4] was “inactive” throughout.

In the case of `NNCCc1ccccc1`, the Potency result in experiment [1], in experiment [2], in experiment [3] and in experiment [4] was “inactive” throughout.

On to `CCCCCCCCNC(C)C(O)c1ccc(SC(C)C)cc1` (stereo not given), for which the Potency entry in experiment [1], in experiment [2], in experiment [3] and in experiment [4] was “inactive” throughout.

With `CCC(C(=O)OCCN(CC)CC)c1ccccc1` (stereo not given), the Potency entry in experiment [1], in experiment [2], in experiment [3] and in experiment [4] was “inactive” throughout.

`O=c1[nH]cnc2nc[nH]c12`: the Potency entry in experiment [1], in experiment [2], in experiment [3] and in experiment [4] was “inactive” throughout.

In the case of `COCC(=O)Nc1c(I)c(C(=O)NCC(O)CO)c(I)c(C(=O)N(C)CC(O)CO)c1I` (stereo not given), the Potency entry in experiment [1], in experiment [2], in experiment [3] and in experiment [4] was “inactive” each time.

Turning to `O=S(=O)(O)c1ccc(O)c2ncccc12`, the Potency entry in experiment [1], in experiment [2], in experiment [3] and in experiment [4] was “inactive” throughout.

Regarding `CCCCCCc1ccc(O)cc1O`, the Potency result in experiment [1], in experiment [2], in experiment [3] and in experiment [4] was “inactive” throughout.

As to `N[C@@H](Cc1cc(I)c(Oc2ccc(O)c(I)c2)c(I)c1)C(=O)O`, the Potency entry in experiment [1], in experiment [2], in experiment [3] and in experiment [4] was “inactive” each time.

`O=c1cc(-c2ccccc2)oc2cc(O)cc(O)c12`: the Potency entry in experiment [1], in experiment [2], in experiment [3] and in experiment [4] was “inactive” in each case.

Regarding `CCCCN(C)C`, the Potency entry in experiment [1], in experiment [2], in experiment [3] and in experiment [4] was “inactive” in each case.

Regarding `CC(C)=CCO`, the Potency entry in experiment [1], in experiment [2], in experiment [3] and in experiment [4] was “inactive” throughout.

`C=CCCC(=O)/C=C/C1C(C)=CCCC1(C)C` (stereo not given): the Potency result in experiment [1], in experiment [2], in experiment [3] and in experiment [4] was “inactive” throughout.

Regarding `C1N2CN3CN1CN(C2)C3`, the Potency result in experiment [1], in experiment [2], in experiment [3] and in experiment [4] was “inactive” each time.

For `COc1cc(C=O)ccc1O`, the Potency entry in experiment [1], in experiment [2], in experiment [3] and in experiment [4] was “inactive” each time.

Turning to `COc1cc(NS(=O)(=O)c2ccc(N)cc2)ncn1`, the Potency entry in experiment [1], in experiment [2], in experiment [3] and in experiment [4] was “inactive” throughout.

In the case of `O=C1Cc2cc(Cl)ccc2N1`, the Potency result in experiment [1], in experiment [2], in experiment [3] and in experiment [4] was “inactive” throughout.

In the case of `Cc1ccc2oc(=O)ccc2c1`, the Potency result in experiment [1], in experiment [2], in experiment [3] and in experiment [4] was “inactive” in each case.

Regarding `Cc1nn(C)c(Oc2ccccc2)c1/C=N/OCc1ccc(C(=O)OC(C)(C)C)cc1`, the Potency result in experiment [1], in experiment [2], in experiment [3] and in experiment [4] was “inactive” throughout.

For `CCCCCC[C@@H](O)C/C=C\CCCCCCCC(=O)O`, the Potency result in experiment [1], in experiment [2], in experiment [3] and in experiment [4] was “inactive” each time.

Take `OC1OC[C@@H](O)[C@H](O)[C@H]1O` (stereo not given in full): the Potency result in experiment [1], in experiment [2], in experiment [3] and in experiment [4] was “inactive” throughout.

Take `O=C(O)Cc1csc(-c2ccc(Cl)cc2)n1`: the Potency result in experiment [1], in experiment [2], in experiment [3] and in experiment [4] was “inactive” in each case.

For `CC1(N)CCC(C(C)(C)N)CC1` (stereo not given), the Potency result in experiment [1], in experiment [2], in experiment [3] and in experiment [4] was “inactive” each time.

For the compound `OCC(CO)(CO)COCC(CO)(CO)CO`, the Potency result in experiment [1], in experiment [2], in experiment [3] and in experiment [4] was “inactive” each time.

As for `CCCCCCCCCCO`, the Potency entry in experiment [1], in experiment [2], in experiment [3] and in experiment [4] was “inactive” each time.

Take `CC1(C)[C@@H]2CC[C@@]1(C)[C@H](O)C2`: the Potency result in experiment [1], in experiment [2], in experiment [3] and in experiment [4] was “inactive” each time.

On to `O=S(=O)(O)c1cc(S(=O)(=O)O)c2c(N=Nc3ccccc3)c(O)ccc2c1`, for which the Potency result in experiment [1], in experiment [2], in experiment [3] and in experiment [4] was “inactive” each time.

Turning to `C=C(C)C(=O)OCCOC(=O)C(=C)C`, the Potency entry in experiment [1], in experiment [2], in experiment [3] and in experiment [4] was “inactive” throughout.

Regarding `NS(=O)(=O)O`, the Potency entry in experiment [1], in experiment [2], in experiment [3] and in experiment [4] was “inactive” throughout.

With `C=CCOC(=O)CCC1CCCCC1`, the Potency entry in experiment [1], in experiment [2], in experiment [3] and in experiment [4] was “inactive” in each case.

As to `CCN(Cc1cccnc1)C(=O)c1cccc(Cl)c1[C@]1(C)C(=O)N(Cc2ccc(OC)cc2OC)c2ccc(Cl)cc21`, the Potency result in experiment [1], in experiment [2], in experiment [3] and in experiment [4] was “inactive” each time.

As for `CCCCNS(=O)(=O)c1ccc(C)cc1`, the Potency entry in experiment [1], in experiment [2], in experiment [3] and in experiment [4] was “inactive” throughout.

With `CCCCOCCO`, the Potency entry in experiment [1], in experiment [2], in experiment [3] and in experiment [4] was “inactive” in each case.

In the case of `CCCCCCCCCCO[C@@H]1O[C@H](CO)[C@@H](O)[C@H](O)[C@H]1O`, the Potency entry in experiment [1], in experiment [2], in experiment [3] and in experiment [4] was “inactive” each time.

Turning to `C[C@@H](O)C(=O)O`, the Potency entry in experiment [1], in experiment [2], in experiment [3] and in experiment [4] was “inactive” in each case.

Turning to `CCCCCCCCCC(=O)OC`, the Potency result in experiment [1], in experiment [2] and in experiment [4] was “inactive” each time. Moreover, the Potency in experiment [3] was 34.9 µM (active) and inactive.

With `CCCC(=O)O[C@]1(C(=O)CC)CC[C@H]2[C@@H]3CCC4=CC(=O)CC[C@]4(C)[C@H]3[C@@H](O)C[C@@]21C`, the Potency entry in experiment [1], in experiment [2], in experiment [3] and in experiment [4] was “inactive” each time.

With `O=C1OC2(c3ccc(O)cc3Oc3cc(O)ccc32)c2ccccc21`, the Potency result in experiment [1], in experiment [2], in experiment [3] and in experiment [4] was “inactive” each time.

Regarding `Cc1ncc(CSSCc2cnc(C)c(O)c2CO)c(CO)c1O`, the Potency entry in experiment [1], in experiment [2], in experiment [3] and in experiment [4] was “inactive” in each case.

For `CC(C)CCCC(C)N` (stereo not given), the Potency result in experiment [1], in experiment [2], in experiment [3] and in experiment [4] was “inactive” each time.

For `CC(C)c1ccc(S(=O)(=O)O)cc1`, the Potency entry in experiment [1], in experiment [2], in experiment [3] and in experiment [4] was “inactive” in each case.

As for `C[C@H](CCC(=O)O)[C@H]1CC[C@H]2[C@@H]3CC[C@@H]4C[C@H](O)CC[C@]4(C)[C@H]3CC[C@]12C`, the Potency entry in experiment [1], in experiment [2], in experiment [3] and in experiment [4] was “inactive” throughout.

`C=C(C)C(=O)OCCO`: the Potency entry in experiment [1], in experiment [2], in experiment [3] and in experiment [4] was “inactive” throughout.

With `Cc1c2ccccc2c(C)c2c1ccc1ccccc12`, the Potency entry in experiment [1], in experiment [2], in experiment [3] and in experiment [4] was “inactive” throughout.

On to `Cc1ccc2c(ccc3ccccc32)c1`, for which the Potency entry in experiment [1], in experiment [2], in experiment [3] and in experiment [4] was “inactive” throughout.

With `Oc1ccc(Sc2ccc(O)cc2)cc1`, the Potency result in experiment [1], in experiment [2], in experiment [3] and in experiment [4] was “inactive” throughout.

For `C#C[C@]1(O)CC[C@H]2[C@@H]3[C@H](C)CC4=C(CCC(=O)C4)[C@H]3CC[C@@]21C`, the Potency entry in experiment [1], in experiment [2], in experiment [3] and in experiment [4] was “inactive” each time.

`NC(=O)CCCCC1CCSS1` (stereo not given): the Potency result in experiment [1], in experiment [2], in experiment [3] and in experiment [4] was “inactive” each time.

For the compound `C=CCCC=C`, the Potency result in experiment [1], in experiment [2], in experiment [3] and in experiment [4] was “inactive” in each case.

As for `CC1=NN(c2ccc(S(=O)(=O)O)cc2)C(=O)C1`, the Potency result in experiment [1], in experiment [2], in experiment [3] and in experiment [4] was “inactive” throughout.

With `CCCN(CCC)C(=O)C(CCC(=O)OCCCN1CCN(CCOC(=O)Cc2c(C)n(C(=O)c3ccc(Cl)cc3)c3ccc(OC)cc23)CC1)NC(=O)c1ccccc1` (stereo not given), the Potency entry in experiment [1], in experiment [2], in experiment [3] and in experiment [4] was “inactive” in each case.

With `CC1(C)OC[C@@H](COC(=O)CCc2ccc(OC[C@@H](O)CNCCNC(=O)N3CCOCC3)cc2)O1`, the Potency entry in experiment [1], in experiment [2], in experiment [3] and in experiment [4] was “inactive” in each case.

As to `CC(C)(C)c1cc(Cc2cc(C(C)(C)C)c(O)c(C(C)(C)C)c2)cc(C(C)(C)C)c1O`, the Potency entry in experiment [1], in experiment [2], in experiment [3] and in experiment [4] was “inactive” in each case.

Regarding `CCCCCCCCCCCCCCCCC(=O)O`, the Potency result in experiment [1], in experiment [2], in experiment [3] and in experiment [4] was “inactive” throughout.

On to `COCCOC(=O)CC#N`, for which the Potency result in experiment [1], in experiment [2], in experiment [3] and in experiment [4] was “inactive” in each case.
